Consider seven compounds from PubChem BioAssay (Tox21).

Test [1] can be described thus: qHTS assay to identify small molecule agonists of the sonic hedgehog signaling (Shh) pathway (AID 1259368; calls by dose curve;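 note: NIH/3T3-derived 3T3Gli1-Luc cells carrying a stable Gli1-driven firefly luciferase reporter; series mostly up to about 92 µM; nearly all actives have a fitted effect of over 15% in size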). Summed up: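 Stable NIH/3T3 Gli1-Luc reporter clone; 24 hr cpd exposure after a 4 hr settling period; luminescence endpoint.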
(Quantitative high-throughput screening tests each substance at several concentrations.)

The nature of test [2]: qHTS assay to identify small molecule antagonists of the sonic hedgehog signaling (Shh) pathway (AID 1259369; calls by dose curve; note: nearly all actives have a fitted effect of over 45% in size; note: potency is the fitted concentration of half-maximal effect). The method, boiled down: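 Gli1 transcriptional reporter (firefly Luc) in NIH/3T3 background, conditioned-medium activated. 24hr exposure, luminescence endpoint.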
Test [3] addresses Estrogen receptor beta (Homo sapiens) (UniProt Q92731). Description: qHTS assay to identify small molecule agonists of the estrogen receptor beta (ER-beta) signaling pathway (AID 1259377; active = well fitted activation curve with a large enough effect in the signal ratio in the repeat runs, not every such curve was filed as active; the % refers to the signal ratio). The method, boiled down:
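Beta-lactamase reporter readout: fluorescence of LiveBLAzer B/G FRET substrate after 2 h at room temperature, following 16 h compound treatment of ER-beta-UAS-bla HEK293T cells at 37C in 2% charcoal-stripped FBS medium.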

The target is the same in test [4]. Description: qHTS assay to identify small molecule antagonists of the estrogen receptor beta (ER-beta) signaling pathway (AID 1259378; active = well fitted inhibition curve with a large enough effect in the signal ratio in the repeat runs, not every such curve was filed as active; the % refers to the signal ratio). Summed up:
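ER-beta-UAS-bla HEK293T cells in 2% charcoal-stripped FBS medium treated with compound plus 1nM final 17-beta-estradiol for 16 hr at 37C. Beta-lactamase reporter read by FRET substrate fluorescence after 2 hours at room temperature.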

Test [5] can be described thus: qHTS assay to identify small molecule agonists of the androgen receptor (AR) signaling pathway in the presence of an antagonist - cell viability counter screen (AID 1259379). Note: nearly all actives have a fitted effect of over 25% in size. Note: potency is the fitted concentration of half-maximal effect. Summed up: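 Counter screen for cell viability run in parallel with the AR agonist-mode luciferase assay. MDA-kb2 cells were co-treated with nilutamide (3.0uM final) and compounds, then incubated 16 hr at 37C, and CellTiter-Fluor fluorescence was measured.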

Test [6] is described as follows: qHTS assay to identify small molecule agonists of the estrogen receptor beta (ER-beta) signaling pathway - cell viability counter screen (AID 1259380). Note: nearly all actives have a fitted effect of over 30% in size. Note: potency is the fitted concentration of half-maximal effect. The method, boiled down: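 In this qHTS counter screen, HEK293T cells carrying an ER-beta/UAS beta-lactamase reporter, grown in 2% charcoal-stripped FBS, received compound for 16 hr; ATP-based CellTiter-Glo luminescence was then read after 30 min at room temperature.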

Test [7] addresses Estrogen receptor (Homo sapiens) (UniProt P03372). Briefly: qHTS assay to identify small molecule agonists of the estrogen receptor alpha (ER-alpha) signaling pathway in the presence of an antagonist (AID 1259383; calls by dose curve; note: top concentration of the series differs between compounds; nearly all actives have a fitted effect of over 15% in size). Summed up: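 ER-alpha agonism measured under antagonist challenge: 10.0nM ICI-182,780 (final) plus compound, 15 concentrations, 22hr, VM7Luc4E2 ERE-luciferase cells. Read by luminescence.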

Test [8] can be described thus: qHTS assay to identify small molecule agonists or antagonists of the thyroid stimulating hormone receptor (TSHR) signaling pathway - wild type cell line counter screen (AID 1259384; calls by dose curve). The method, boiled down: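 Wild-type Hek293 cells, 800/well, 18 h at 37C, then compound with Ro20-1724 for 30 min RT. cAMP by HTRF (cAMP-d2/anti-cAMP cryptate), 1 h RT, fluorescence read. 15 concentrations, triplicates.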

For test [9], the target named is Thyrotropin receptor (Homo sapiens) (UniProt P16473). Description: qHTS assay to identify small molecule antagonists of the thyroid stimulating hormone receptor (TSHR) signaling pathway (AID 1259385; calls by dose curve; note: nearly all actives have a fitted effect of over 20% in size; note: potency is the fitted concentration of half-maximal effect). The method, boiled down: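 TSHR-HEK293 cells (800/well) plated 18 h, then compounds with Ro20-1724 and TSH at 1.5 ng/mL final, 30 min at room temperature. cAMP quantified by HTRF (cAMP-d2/anti-cAMP-cryptate, 1 h); 15 concentrations in triplicate.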

Test [10] can be described thus: qHTS assay to identify small molecule agonists of the estrogen receptor alpha (ER-alpha) signaling pathway in the presence of an antagonist - cell viability counter screen (AID 1259386).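 Note: cells exposed to compounds for 22 h at 37 °C before the viability read; nearly all actives have a fitted effect of over 30% in size.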 Note: potency is the fitted concentration of half-maximal effect. Summed up:
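Steps: 5-day stripped-FBS culture; seed and incubate 24hr; add ICI-182,780 (10.0nM final); pin 15-point compound titration; incubate 22hr at 37C; add CellTiter-Fluor at 21hr; read fluorescence.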

In test [11] the target is Progesterone receptor (Homo sapiens) (UniProt P06401). Description: qHTS assay to identify small molecule agonists of the progesterone receptor (PR) signaling pathway (AID 1346784; calls by dose curve; note: nearly all actives have a fitted effect of over 30% in size). Summed up:
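HEK 293T PR-UAS-bla reporter cells, 2% charcoal-stripped FBS; 6 hr settle at 37C/5% CO2, compound (DMSO) 16 hr, LiveBLAzer B/G FRET substrate 2 hr RT, fluorescence intensity read.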

The target is the same in test [12]. Briefly: qHTS assay to identify small molecule antagonists of the progesterone receptor (PR) signaling pathway (AID 1346795; active = well fitted inhibition curve with a large enough effect in the signal ratio in the repeat runs, not every such curve was filed as active; the % refers to the signal ratio). The method, boiled down: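 Beta-lactamase reporter, HEK293T PR-UAS-bla line; 2% charcoal-stripped FBS; 6 hr pre-incubation, 37C/5% CO2. Compound + R5020 1 nM final, 16 hr. LiveBLAzer B/G FRET substrate, 2 hr RT; fluorescence intensity read.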

Test [13] in a line: qHTS assay to identify small molecule antagonists of the TGF-beta/Smad signaling pathway - cell viability counter screen (AID 1346824). Note: nearly all actives have a fitted effect of over 50% in size. The method, boiled down:
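SBE-bla HEK 293T cells, incubated overnight, then compound plus 0.25 ng/mL TGF-beta1 (stock added) for 5 hr at 37 C. Viability was read in the same wells by CellTiter-Glo luminescence after 30 min at room temperature.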

A short description of test [14]: qHTS assay to identify small molecule agonists of the TGF-beta/Smad signaling pathway - cell viability counter screen (AID 1346829). Note: top concentration of the series differs between compounds; nearly all actives have a fitted effect of over 45% in size. Summed up: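 Same-well cytotoxicity: CellTiter-Glo added after the 2 hr room-temperature beta-lactamase substrate step, luminescence measured 30 min later; cells had 5 hr of compound at 37 C.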
A short description of test [15]: qHTS assay to identify small molecule agonists of the TGF-beta/Smad signaling pathway (AID 1346859; active = well fitted activation curve with a large enough effect in the signal ratio in the repeat runs, not every such curve was filed as active; the % refers to the signal ratio; note: series mostly up to about 77 µM). Summed up: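 Read-out: fluorescence at 460 and 530 nm (405 nm excitation) after a 2 hr room-temperature incubation with beta-lactamase FRET substrate. SBE-bla HEK 293T cells had been treated with test compounds for 5 hr at 37 C.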
Test [16] has as its target Thyrotropin-releasing hormone receptor (Homo sapiens) (UniProt P34981). Briefly: qHTS assay to identify small molecule antagonists of the thyrotropin-releasing hormone receptor (TRHR) signaling pathway (AID 1346877; active = well fitted inhibition curve with a large enough effect in the repeat runs, not every such curve was filed as active; note: series mostly up to about 51 µM). The method, boiled down:
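Human TRHR in HEK293 cells; inhibition of the intracellular calcium rise triggered by 1 nM TRH was followed by fluorescence over 3 min. Compounds were run at 15 concentrations, three replicates each.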

Test [17] addresses Androgen receptor (Homo sapiens) (UniProt P10275). Briefly: qHTS assay to identify small molecule agonists of the androgen receptor (AR) signaling pathway in the presence of an antagonist (AID 1259381; calls by dose curve; note: nearly all actives have a fitted effect of over 15% in size). Summed up: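 AR antagonist background: nilutamide 3.0uM final. Cell line: MDA-kb2, MMTV-driven luciferase, responsive to both AR and GR. Exposure 16hr, 37C, no CO2; ONE-Glo luminescence.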

Test [18] is described as follows: qHTS assay to identify small molecule antagonists of the estrogen receptor beta (ER-beta) signaling pathway - cell viability counter screen (AID 1259382). Note: series mostly up to about 92 µM; nearly all actives have a fitted effect of over 55% in size. The method, boiled down: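 HEK293T ER-beta-UAS-bla, 2% charcoal-stripped FBS; compounds + 1nM E2 16 hr 37C; CellTiter-Glo luminescence, 30 min RT.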
The nature of test [19]: qHTS assay to identify small molecule antagonists of the progesterone receptor (PR) signaling pathway - cell viability counter screen (AID 1346798). Note: series mostly up to about 92 µM; nearly all actives have a fitted effect of over 50% in size. Summed up: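 Luminescence readout (CellTiter-Glo, 30 min, RT) of viability in PR-UAS-bla HEK293T cells exposed to compound and R5020 agonist for 16 hr at 37C, 5% CO2; run in the same wells as the beta-lactamase reporter read.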

The nature of test [20]: qHTS assay to identify small molecule agonists of the progesterone receptor (PR) signaling pathway - cell viability counter screen (AID 1346799; calls by dose curve; note: nearly all actives have a fitted effect of over 45% in size). The method, boiled down: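 HEK293T PR-UAS-bla, 3,000 cells/well, 2% charcoal-stripped FBS; 6 h settle, compound 16 h at 37C/5% CO2; LiveBLAzer 2 h RT, then CellTiter-Glo 30 min RT, luminescence read.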

Values joined by “and” are separate entries in the source; they are usually repeats but may differ in a detail not shown here. Equal entries are not always repeated. Records with an inconclusive call do not appear. The source holds several records for some structures; these can differ, active in one and inactive in another. Active and inactive are the calls of the source. Unless noted, calls come from the whole dose curve; as a rule, active = well fitted curve in the direction sought with a large enough effect in the repeat runs; inconclusive = weak or mixed curves; inactive = no such curve, though single readings can be large; an effect the other way counts as inactive or inconclusive.

Chain of Estrogen receptor beta (Homo sapiens) (Q92731 whole entry, looked up): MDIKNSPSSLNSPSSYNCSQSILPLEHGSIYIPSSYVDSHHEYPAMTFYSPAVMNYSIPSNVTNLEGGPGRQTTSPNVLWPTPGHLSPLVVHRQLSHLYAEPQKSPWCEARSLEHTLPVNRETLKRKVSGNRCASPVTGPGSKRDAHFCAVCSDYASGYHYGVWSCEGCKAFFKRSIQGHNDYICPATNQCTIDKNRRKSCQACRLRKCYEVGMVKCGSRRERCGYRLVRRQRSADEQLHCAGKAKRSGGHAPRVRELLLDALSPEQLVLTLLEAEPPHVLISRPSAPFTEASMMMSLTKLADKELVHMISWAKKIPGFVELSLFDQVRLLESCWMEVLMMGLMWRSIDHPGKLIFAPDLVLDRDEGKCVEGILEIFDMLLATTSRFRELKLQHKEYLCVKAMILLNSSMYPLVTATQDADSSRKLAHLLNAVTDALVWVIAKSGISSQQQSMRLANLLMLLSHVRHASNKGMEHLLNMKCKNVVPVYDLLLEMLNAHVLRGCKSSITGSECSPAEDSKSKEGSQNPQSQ
Chain of Thyrotropin-releasing hormone receptor (Homo sapiens) (P34981 whole entry, looked up): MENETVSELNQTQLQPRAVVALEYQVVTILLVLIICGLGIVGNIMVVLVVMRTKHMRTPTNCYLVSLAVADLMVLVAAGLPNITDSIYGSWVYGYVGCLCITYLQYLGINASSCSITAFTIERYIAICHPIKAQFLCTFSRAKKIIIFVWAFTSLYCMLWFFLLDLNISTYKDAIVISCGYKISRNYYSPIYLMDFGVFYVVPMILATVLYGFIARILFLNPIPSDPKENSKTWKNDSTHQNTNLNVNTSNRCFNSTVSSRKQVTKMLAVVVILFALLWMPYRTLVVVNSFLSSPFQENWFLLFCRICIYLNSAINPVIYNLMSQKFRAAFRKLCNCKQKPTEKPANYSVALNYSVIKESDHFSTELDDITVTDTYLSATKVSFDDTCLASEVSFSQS
Chain of Progesterone receptor (Homo sapiens) (P06401 whole entry, looked up): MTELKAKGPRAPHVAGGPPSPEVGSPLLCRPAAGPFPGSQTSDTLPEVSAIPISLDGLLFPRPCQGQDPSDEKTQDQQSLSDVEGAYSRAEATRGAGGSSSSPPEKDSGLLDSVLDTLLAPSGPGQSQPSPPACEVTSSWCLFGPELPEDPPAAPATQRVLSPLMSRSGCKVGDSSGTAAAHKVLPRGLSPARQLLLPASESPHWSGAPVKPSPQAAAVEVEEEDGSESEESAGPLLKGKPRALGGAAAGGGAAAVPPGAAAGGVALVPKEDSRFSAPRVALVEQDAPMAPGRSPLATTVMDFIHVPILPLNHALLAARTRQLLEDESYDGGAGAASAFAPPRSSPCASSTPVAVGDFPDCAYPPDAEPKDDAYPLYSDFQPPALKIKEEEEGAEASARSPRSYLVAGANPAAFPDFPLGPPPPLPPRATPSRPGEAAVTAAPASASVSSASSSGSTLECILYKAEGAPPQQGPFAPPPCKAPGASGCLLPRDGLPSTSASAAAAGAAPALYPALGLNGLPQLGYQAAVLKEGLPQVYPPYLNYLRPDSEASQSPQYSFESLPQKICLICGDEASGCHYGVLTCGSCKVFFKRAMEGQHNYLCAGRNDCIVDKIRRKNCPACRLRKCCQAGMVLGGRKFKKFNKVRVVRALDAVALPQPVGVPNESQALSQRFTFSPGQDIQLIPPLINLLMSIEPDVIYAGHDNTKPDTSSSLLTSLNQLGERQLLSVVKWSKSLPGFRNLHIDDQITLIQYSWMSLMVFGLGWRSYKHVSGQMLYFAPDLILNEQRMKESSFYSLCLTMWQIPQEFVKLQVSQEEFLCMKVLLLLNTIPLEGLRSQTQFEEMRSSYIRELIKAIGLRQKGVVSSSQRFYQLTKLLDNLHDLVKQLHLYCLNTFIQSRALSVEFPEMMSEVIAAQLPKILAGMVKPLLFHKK
Chain of Thyrotropin receptor (Homo sapiens) (P16473 whole entry, looked up): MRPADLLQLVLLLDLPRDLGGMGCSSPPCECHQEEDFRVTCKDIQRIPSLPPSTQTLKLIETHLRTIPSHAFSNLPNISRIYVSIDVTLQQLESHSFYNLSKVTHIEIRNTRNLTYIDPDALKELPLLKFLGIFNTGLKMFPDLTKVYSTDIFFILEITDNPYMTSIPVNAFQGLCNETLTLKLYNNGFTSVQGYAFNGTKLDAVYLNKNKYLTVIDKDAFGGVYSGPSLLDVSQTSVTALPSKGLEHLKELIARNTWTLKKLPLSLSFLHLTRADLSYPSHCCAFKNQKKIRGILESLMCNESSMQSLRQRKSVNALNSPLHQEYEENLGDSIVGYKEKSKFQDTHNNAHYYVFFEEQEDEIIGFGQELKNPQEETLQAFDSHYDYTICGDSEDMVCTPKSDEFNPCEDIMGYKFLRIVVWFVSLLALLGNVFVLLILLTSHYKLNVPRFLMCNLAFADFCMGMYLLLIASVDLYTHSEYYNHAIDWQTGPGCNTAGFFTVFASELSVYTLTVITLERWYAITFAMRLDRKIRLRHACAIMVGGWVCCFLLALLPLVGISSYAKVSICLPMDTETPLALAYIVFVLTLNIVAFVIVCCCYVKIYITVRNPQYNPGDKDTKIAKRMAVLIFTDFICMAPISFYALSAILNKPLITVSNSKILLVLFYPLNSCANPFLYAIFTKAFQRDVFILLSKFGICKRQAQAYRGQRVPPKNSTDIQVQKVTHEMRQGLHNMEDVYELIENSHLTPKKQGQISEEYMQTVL
Chain of Estrogen receptor (Homo sapiens) (P03372 whole entry, looked up): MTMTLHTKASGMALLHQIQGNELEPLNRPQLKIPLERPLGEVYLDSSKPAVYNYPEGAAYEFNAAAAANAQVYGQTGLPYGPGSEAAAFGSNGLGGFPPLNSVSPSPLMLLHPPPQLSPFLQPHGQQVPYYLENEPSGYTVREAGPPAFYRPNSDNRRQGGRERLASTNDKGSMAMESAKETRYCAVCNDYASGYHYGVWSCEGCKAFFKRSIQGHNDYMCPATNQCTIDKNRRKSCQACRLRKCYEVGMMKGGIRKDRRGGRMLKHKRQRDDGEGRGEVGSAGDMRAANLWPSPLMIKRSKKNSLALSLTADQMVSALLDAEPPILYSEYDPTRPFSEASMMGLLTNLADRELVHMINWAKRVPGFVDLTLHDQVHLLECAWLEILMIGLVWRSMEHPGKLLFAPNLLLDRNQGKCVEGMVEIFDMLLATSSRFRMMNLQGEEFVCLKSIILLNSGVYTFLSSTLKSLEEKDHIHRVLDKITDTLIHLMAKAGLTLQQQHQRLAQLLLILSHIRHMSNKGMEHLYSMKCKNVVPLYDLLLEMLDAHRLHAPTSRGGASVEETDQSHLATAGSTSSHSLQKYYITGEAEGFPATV
Chain of Androgen receptor (Homo sapiens) (P10275 whole entry, looked up): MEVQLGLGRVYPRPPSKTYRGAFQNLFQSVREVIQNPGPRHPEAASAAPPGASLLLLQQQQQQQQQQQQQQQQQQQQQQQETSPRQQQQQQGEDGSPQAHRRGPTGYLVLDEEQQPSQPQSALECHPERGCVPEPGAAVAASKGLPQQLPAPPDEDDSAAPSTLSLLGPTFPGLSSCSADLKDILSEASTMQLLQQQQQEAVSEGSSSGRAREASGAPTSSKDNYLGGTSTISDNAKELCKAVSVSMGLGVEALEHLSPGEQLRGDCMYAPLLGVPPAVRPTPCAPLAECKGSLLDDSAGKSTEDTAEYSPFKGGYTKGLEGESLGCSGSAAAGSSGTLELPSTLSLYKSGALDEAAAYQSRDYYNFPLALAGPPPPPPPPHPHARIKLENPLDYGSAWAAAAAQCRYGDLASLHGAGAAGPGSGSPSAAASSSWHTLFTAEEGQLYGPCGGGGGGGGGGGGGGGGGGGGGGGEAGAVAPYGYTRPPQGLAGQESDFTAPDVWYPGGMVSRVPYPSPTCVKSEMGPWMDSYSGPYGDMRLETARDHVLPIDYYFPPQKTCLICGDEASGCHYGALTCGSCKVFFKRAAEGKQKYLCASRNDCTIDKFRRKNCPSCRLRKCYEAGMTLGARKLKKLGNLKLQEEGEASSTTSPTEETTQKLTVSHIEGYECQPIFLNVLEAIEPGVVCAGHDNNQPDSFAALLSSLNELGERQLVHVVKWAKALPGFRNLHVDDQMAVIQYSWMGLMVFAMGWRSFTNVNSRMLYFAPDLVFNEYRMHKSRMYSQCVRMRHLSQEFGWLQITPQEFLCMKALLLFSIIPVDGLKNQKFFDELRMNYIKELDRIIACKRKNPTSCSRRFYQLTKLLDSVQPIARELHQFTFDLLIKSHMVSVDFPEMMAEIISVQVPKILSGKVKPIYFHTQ

Consider `c1cc(-c2ccncc2)ccn1`, for which the Potency entry in test [1], in test [2], in test [3], in [4], in test [5] and in test [6] was “inactive” in each case. The Potency entry in test [7], in [9], in test [10], in test [11], in [12] and in [13] was “inactive” each time. The Potency result in test [14] and in test [16] was “inactive” in each case. Besides, the compound was classed as inactive in test [8] and in [15].
For `Cc1cccc([N+](=O)[O-])c1C`, the Potency entry in test [1], in test [2], in test [3], in test [4], in test [5] and in [6] was “inactive” in each case. In addition, the Potency result in [18], in test [10], in [11], in test [12], in test [19] and in test [20] was “inactive” each time. Moreover, the Potency entry in test [13], in [14] and in [16] was “inactive” in each case. The outcome in [17] and in test [15] was inactive.
As for `CC(C(=O)O)c1cccc(C(=O)c2ccccc2)c1` (stereo unspecified), the Potency result in test [1], in test [2], in test [3], in [4], in test [5] and in test [6] was “inactive” each time. Besides, the Potency entry in test [18], in [7], in test [9], in test [10], in [11] and in test [12] was “inactive” each time. Moreover, the Potency entry in test [20], in test [13], in test [14] and in test [16] was “inactive” throughout. In [8], the result was inactive.
For `O=C(c1ccccc1)c1ccccc1O`, the Potency entry in [1], in test [2], in test [3], in [4], in test [5] and in test [6] was “inactive” in each case. Also, the Potency entry in test [9], in [10], in test [11], in test [12], in [13] and in test [14] was “inactive” in each case. The Potency entry in test [16] was “inactive”. Moreover, the outcome in test [17], in test [8] and in [15] was inactive.
Regarding `O=C(Nc1ccc(Cl)cc1)Nc1ccc(Cl)c(Cl)c1`, the Potency entry in [1], in test [3], in [18], in test [7], in [11] and in test [13] was “inactive” throughout. The Potency result in test [14] is “inactive”. The Potency in test [2] was 12.1 µM (active) and inactive; in [5] it was 21.6 µM (active) and 24.3 µM (active) and 26.6 µM (active); in test [6], 1.08 µM (active) and 2.17 µM (active); in [9], 61.1 µM (active); in [10], “inactive and 33.5 µM (active)”. Further, the result in [17], in test [8] and in test [15] was inactive.
In the case of `CC(C)OB(OC(C)C)OC(C)C`, the Potency result in test [1], in test [2], in [3], in test [4], in test [5] and in test [6] was “inactive” in each case. Also, the Potency result in test [18], in test [10], in test [11], in test [12], in test [19] and in test [13] was “inactive” throughout. Moreover, in test [14], the Potency result is “inactive”. Moreover, the outcome in test [15] was inactive.
Regarding `Cc1ncc[nH]1`, the Potency result in [1], in [2], in [3], in [4], in [5] and in test [6] was “inactive” each time. Also, the Potency entry in test [9], in [10], in [11], in [12], in test [19] and in test [20] was “inactive” each time. The Potency result in test [13] and in test [14] was “inactive” throughout. The call in test [8] and in test [15] was inactive.
